The list is not random: actives were taken first. Their share in the collection is about 5.8%.
KB-V1 MDR tox = KB-V1 MDR subline cytotoxicity. actives 3.4% (n = 400,000). KB-V1 MDR cells viability, CellTiter-Glo, 72 h. Potency, µM (series often up to 46.1 µM), usual class: cytotoxic; note: % is set by controls: 0 for no effect and ±100 for the full control effect; nearly all actives have a fitted effect of over 60% in size
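KB-V1 cells (P-gp-expressing MDR subline of KB-3-1) in phenol-red-free DMEM with 10% FBS were exposed to library compounds over a concentration series for 72 h at 37 degrees C. Viability read by CellTiter-Glo luminescence; concentration-effect curves fitted after normalization.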
KB-3-1 cytotox = kills parental KB-3-1 adenocarcinoma cells; AID 1347075; Potency, µM (titrated, usually from 46.1 µM), most hits filed as cytotoxic; actives 1.4% (n = 400,000); KB-3-1 viability, CellTiter-Glo ATP luminescence, 72 h; note: % is set by controls: 0 for no effect and ±100 for the full control effect; nearly all actives have a fitted effect of over 60% in size
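Multi-concentration cytotoxicity screen in KB-3-1 cells grown in DMEM lacking phenol red with 10% FBS. After 72 h at 37 °C with compound, ATP-dependent luminescence was recorded.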
PINK1 modulator = PINK1 expression modulation. PINK1 immunofluorescence, high-content cytometry, 24 h. Potency, µM (series often up to 76.6 µM), for inactives: at the top dose activation (PINK1 increase), usual class: activators. actives 0.2% (n = 410,000). AID 624263; active = well fitted activation curve with a large enough effect; inconclusive = small, poorly fitted or top-dose-only effect; cell line not stated here; note: % of control where 0% means no effect; nearly all actives have a fitted effect of over 65% in size
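Stable cell line, 250 cells/well, 12 h attachment; compounds pinned at 5 concentrations, 24 h; CCCP control. Fixed with nuclear dye, primary antibodies 12 h at 10 degrees C, secondary plus cell stain; laser-scanning cytometer read.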
MCF10A rerep = inducers of DNA re-replication in MCF 10A breast cells; actives 2.9% (n = 350,000); Potency, µM (top dose mostly 46.1 µM), without a hit: at the top dose activity, positive = re-replication, actives largely listed as activators; MCF 10A DNA re-replication, Hoechst nuclear intensity, 48 h; note: % of control where 0% means no effect; nearly all actives have a fitted effect of over 50% in size
12-LOX inh = ALOX12 (human) lipoxygenase inhibition | P18054 | actives 1.1% (n = 580,000) | purified 12hLO, xylenol orange hydroperoxide absorbance | Potency, µM (series often up to 108 µM), inactives show top-dose activity change, negative = inhibition, usual class: inhibitors; note: % is set by controls: 0 for no effect and ±100 for the full control effect
Target sequence (P18054 whole entry, looked up): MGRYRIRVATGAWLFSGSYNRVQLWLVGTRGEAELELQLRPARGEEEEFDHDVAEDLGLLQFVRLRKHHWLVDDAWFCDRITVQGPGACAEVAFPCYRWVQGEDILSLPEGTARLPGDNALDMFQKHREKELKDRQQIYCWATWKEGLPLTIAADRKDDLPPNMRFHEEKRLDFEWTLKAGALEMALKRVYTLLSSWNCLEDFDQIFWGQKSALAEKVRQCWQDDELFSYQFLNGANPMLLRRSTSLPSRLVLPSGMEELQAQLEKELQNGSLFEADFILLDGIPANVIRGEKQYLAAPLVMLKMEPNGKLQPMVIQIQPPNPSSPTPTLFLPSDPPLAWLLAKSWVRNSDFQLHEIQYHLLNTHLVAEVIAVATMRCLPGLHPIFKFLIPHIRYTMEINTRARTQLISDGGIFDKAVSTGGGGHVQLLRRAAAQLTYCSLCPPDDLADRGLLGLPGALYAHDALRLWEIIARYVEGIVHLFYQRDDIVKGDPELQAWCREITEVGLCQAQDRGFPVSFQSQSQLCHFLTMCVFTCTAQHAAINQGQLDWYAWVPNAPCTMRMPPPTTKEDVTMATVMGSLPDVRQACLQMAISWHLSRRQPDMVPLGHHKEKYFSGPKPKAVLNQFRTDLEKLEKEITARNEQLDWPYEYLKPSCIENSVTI
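Purified human 12hLO (150 nM final) in 25 mM Hepes, 0.01% Triton X-100, pH 7.0 was preincubated 15 min at room temperature with compound. Then 40 uM arachidonic acid was added, 30 min. Hydroperoxide was read by Fe-XO absorbance ratio 573/405 nm.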
SW480 rerep = DNA re-replication induction in SW480 cells; Potency, µM (series often up to 46.1 µM), for inactives: top-dose re-replication activation, usual class: activators; actives 1.8% (n = 340,000); SW480 DNA re-replication, Hoechst DNA content imaging, 48 h; AID 624297; note: % of control where 0% means no effect; nearly all actives have a fitted effect of over 55% in size
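Per well, 250 cells were exposed to pinned compound for 48 hr. Nuclear DNA was visualised with Hoechst (40 min, 37 C) and total object intensity recorded by fluorescence scanning.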
* hit, by the source's call; i = inactive; ? = inconclusive; nt = not tested or not shown; ! = not active in a repeat; [ ] = remark or other dose. Unless noted, calls come from the whole dose curve; as a rule, active = well fitted curve in the direction sought with a large enough effect; inconclusive = small, poorly fitted or top-dose-only effect, or another doubt; inactive = no such curve, though single readings can be large; an effect the other way counts as inactive or inconclusive. Potency is the fitted concentration of half-maximal effect.

SMILES | KB-V1 MDR tox | KB-3-1 cytotox | PINK1 modulator | MCF10A rerep | 12-LOX inh | SW480 rerep
COCCCNC(=O)c1cc2c(=O)n3cccc(C)c3nc2n(C(C)C)c1=N | i | i | -2.9% | ? | -12.1% | 2.82µM*
CCC(C)(C)NC(=O)C(c1ccco1)N(C(=O)c1csnn1)c1cccc(F)c1 (stereo unspecified) | 16.4µM* | i | 0.4%[38.3 µM] | 17.7% | 0.0% | 7.4%
COc1cc(SC)ccc1C(=O)NCCOc1ccc(C)c(C)c1 | 16.4µM* | i | 2.9% | 5.4% | -7.3% | -1.4%
COc1ccc(-n2c(=O)c3c4c(sc3n(CC(=O)NC3CCCC3)c2=O)CCCC4)c(OC)c1 | i | i | 0.7% | -1.2% | -9.2% | -14.8%
COc1cc(-c2cc(C(=O)Nc3ccc(O)cc3)c3ccccc3n2)cc(OC)c1OC | i | i | 0.4% | 7.9% | 44.7µM* | -2.7%
Nc1nc2cc3ccccc3cc2[nH]c1=O | 3.66µM* | 6.51µM* | -1.8% | 4.5% | ? | 6.2%
Cc1ccc(NC(=S)NCc2ccc(Cl)cc2)c(C)c1 | i | i | 5.6% | -0.9% | 35.5µM* | 1.6%
COc1cc(C(=O)N/N=C/c2cc([N+](=O)[O-])cs2)cc(OC)c1OC | 1.16µM* | ? | 7.3% | 5.8µM* | 17.9% | ?
CSc1ccc(C2CC(=O)NC3=C2C(=O)CC(C)(C)C3)cc1 (stereo unspecified) | nt | nt | nt | nt | -0.4% | nt
Cc1ccc(OCC(=O)Nc2ccc3c(c2)OCO3)cc1C | i | i | 2.5% | 8.5% | 4.2% | ?
CCNc1c(NC(=O)c2ccc(C(C)(C)C)cc2)c(=O)oc2ccccc12 | nt | nt | nt | nt | -17.7% | nt
O=C(C1CCC1)N1c2ccccc2CC1c1noc(C2CCOCC2)n1 (stereo unspecified) | nt | nt | nt | nt | 43.1% | nt
Cc1ccc(CNC(=O)C2CCCN2C(=O)Nc2ccccc2)cc1 (stereo unspecified) | i | i | 0.1% | 0.651µM* | -1.9% | -1.3%
COc1cccc(-c2cccc(-c3nc(C(=O)NCc4ccc5c(c4)OCO5)cc4c3[C@H](CCO)N(S(=O)C(C)(C)C)C4)c2)c1 (stereo partly specified) | i | i | 2.0% | nt | 28.2µM* | nt
COc1ccc(C(=O)c2ccc(C)cc2)c(OC)c1OC | ? | ? | 2.6% | 16.4µM* | ? | ?
N#CC1=C2SCC(O)(c3ccccc3)N2C(=O)CC1c1ccccc1 (stereo unspecified) | 1.84µM* | 1.3µM* | 13.7% | 5.8µM* | -10.6% | 11.6µM*
CCOC(=O)CCCSc1nc(-c2ccc3c(c2)OCO3)cc(C(F)(F)F)c1C#N | i | i | 0.8% | 0.6% | ? | ?
Nc1ncnc2oc(-c3ccco3)c(-c3ccco3)c12 | 20.6µM* | i | -0.7%[38.3 µM] | 6.3% | -19.0% | -2.9%
COc1ccc2c(c1)c(C(=O)CN(C)C)c(C)n2C | i | ? | 0.6% | nt | ? | nt
CCc1ccc(CNC(=O)c2ccccc2SC)s1 | nt | nt | nt | nt | -19.8% | nt
COc1ccc(-c2nc3c(c4nnc(SC(C)C(=O)Nc5ccc(C)cc5)n24)COC(C)(C)C3)cc1 (stereo unspecified) | i | i | 4.5% | -5.2% | -3.1% | 0.0%
CN(C)c1ccc(C(c2ccc(N(C)C)cc2)C(O)c2ccccc2)cc1 (stereo unspecified) | 16.4µM* | i | 1.5% | 22.7% | ? | -2.5%
CCOC(=O)Nc1cccc(OCC(=O)Nc2ccccc2OCC)c1 | 6.51µM* | i | 4.7% | 10.1% | 0.0% | -14.7%
CNS(=O)(=O)c1ccc(NCCc2ccc(S(N)(=O)=O)s2)c([N+](=O)[O-])c1 | nt | nt | nt | nt | 17.8µM* | nt
COc1cc(N/N=C(\C)c2ccc(N)cc2)nc(-c2ccccc2)n1 | i | i | 4.5% | 18.4µM* | 119.8% | 3.1%
SMILES | KB-V1 MDR tox | KB-3-1 cytotox | PINK1 modulator | MCF10A rerep | 12-LOX inh | SW480 rerep
O=C1CSC(=S)N1/N=C/c1c(F)cccc1F | i | i | -1.4% | -4.5% | 28.2µM* | -11.0%
CCOc1ccc(N/C=C/C(=O)c2ccccc2)c([N+](=O)[O-])c1 | ? | 16.4µM* | 2.3% | 7.1% | 10.1% | 0.5%
Cc1ccc(NC(=O)Nc2ccccc2OCc2cc(=O)n3cccc(C)c3n2)cc1Cl | nt | nt | nt | nt | -6.4% | nt
CC(Sc1nnc(-c2ccccc2F)o1)C(=O)Nc1ccc(N2CCOCC2)cc1 (stereo unspecified) | i | i | -0.9% | 3.4% | -5.6% | 4.2%
COc1ccc(F)cc1S(=O)(=O)N1CCC(n2cnnc2C)CC1 | nt | nt | nt | nt | 6.5% | nt
COc1ccc(NS(=O)(=O)c2cccc(NC(=O)CCC(=O)c3ccc(Cl)cc3)c2)cc1 | 18.4µM* | i | -2.2% | ? | -25.3% | 8.6%
Cc1ccc(C)c(N=Nc2ccc(O)c3ncccc23)c1 | ? | i | 3.6% | 16.4µM* | ? | 4.7%
CN(C(=O)Cc1cccc(Cl)c1)C1CCCc2ccccc21 (stereo unspecified) | nt | nt | nt | nt | -0.5%[176 µM] | nt
CC(C)(C)c1ccc(Oc2nc3ccccn3c(=O)c2/C=C(\C#N)c2nc3ccccc3[nH]2)cc1 | i | i | 28.2µM* | nt | -13.4% | nt
C/C(=N\O)c1ccc(-n2cccc2)cc1 | nt | nt | nt | nt | -5.2% | nt
CCc1nnc(NC(=O)c2nc(S(=O)(=O)Cc3ccc(C)cc3)ncc2Cl)s1 | ? | 16.4µM*! | -1.0% | 1.3µM* | 1.5% | 93.4%
CCCS(=O)(=O)Nc1cccc(-c2ccc3nnc(C)n3n2)c1 | i | i | 1.8% | -4.1% | 3.6% | 18.4µM*
COc1ccccc1-n1cnc2cc(NCc3ccco3)ccc21 | 2.59µM* | 0.581µM* | 9.1% | 2.06µM* | 0.0% | 1.46µM*
COc1ccccc1/C=C1\Oc2cc(OS(=O)(=O)c3ccccc3)ccc2C1=O | nt | nt | nt | nt | -20.5% | nt
COc1ccc(C(CC(=O)NCCc2ccc(OC)c(OC)c2)c2c[nH]c3ccccc23)c(OC)c1 (stereo unspecified) | nt | nt | nt | nt | 42.8% | nt
O=c1cc(-c2ccccc2)sc2nnc(-c3ccc(Cl)cc3)n12 | nt | nt | nt | nt | 32.0% | nt
Cc1oc(-c2ccccc2)nc1CC(=O)Nc1ccc(S(=O)(=O)NC(C)C)cc1 | nt | nt | nt | nt | -3.0% | nt
Cn1c(CCC(=O)Nc2cc(S(C)(=O)=O)ccc2Cl)nc2cc(S(=O)(=O)N3CCOCC3)ccc21 | i | i | 0.3% | 7.9% | 44.7µM* | 5.2%
CCOC(=O)c1c(-c2ccc(-c3ccccc3)cc2)csc1NC(=O)C1C2CCC(O2)C1C(=O)O (stereo unspecified) | i | i | -0.6% | 9.2µM* | ? | -0.9%
COc1ccc(C2CC(c3ccccc3OC(C)=O)=NN2C(C)=O)cc1 (stereo unspecified) | ? | ? | 0.2% | 9.1% | ? | 16.4µM*
O=C(Nc1ccc(SC(F)F)cc1)c1cc(-c2ccccc2)nc2ccccc12 | nt | nt | nt | nt | 39.8µM* | nt
CC(C)n1cnc2c(NCc3ccccc3)cc(N[C@H](C)CO)cc21 | i | ? | 3.7% | ? | nt | 0.651µM*
CCCN1C(=O)/C(=C\c2ccncc2)SC1=Nc1ccccc1 | ? | i | 1.2% | ? | 4.2% | -9.0%

Compound activity as filed in PubChem BioAssay.
